These results are taken from PubChem BioAssay (NCI).

Assay in all cases: NCI-60 one-dose screen, 48 h (100 = growth as untreated, 0 = no growth, -100 = all killed)
One experiment deals with EKVX NSCLC. To be noted: 10 µM unless noted.
A further experiment concerns SN12C renal. Conditions: 10 µM unless noted.
In another experiment the test system is UO-31 renal. Conditions: 10 µM unless noted.
The subject of the next experiment is TK-10 renal. To be noted: 10 µM unless noted.
For a further experiment, the system named is ACHN renal. To be noted: 10 µM unless noted.
A further experiment has as its system CAKI-1 renal. Conditions: 10 µM unless noted.
A further experiment relates to A498 renal. To be noted: 10 µM unless noted.
For a further experiment, the system named is MOLT-4 leukemia. Conditions: 10 µM unless noted.
For the next experiment, the system named is SR leukemia. Conditions: 10 µM unless noted.
In the next experiment the test system is RPMI-8226 leukemia. Conditions: 10 µM unless noted.
A further experiment concerns OVCAR-8 ovarian. To be noted: 10 µM unless noted.
The test system of another experiment is OVCAR-5 ovarian. To be noted: 10 µM unless noted.
A further experiment relates to OVCAR-4 ovarian. Conditions: 10 µM unless noted.
The test system of a further experiment is SK-OV-3 ovarian. To be noted: 10 µM unless noted.
Another experiment concerns IGROV1 ovarian. To be noted: 10 µM unless noted.
Another experiment deals with OVCAR-3 ovarian. Conditions: 10 µM unless noted.
The subject of a further experiment is NCI/ADR-RES ovarian. Conditions: 10 µM unless noted.
A further experiment relates to CCRF-CEM leukemia. Conditions: 10 µM unless noted.
The subject of another experiment is HS 578T breast. Conditions: 10 µM.

About 83,000 compounds went through this panel and 20% of them were active in at least one assay; those are over-represented in the sample as a whole.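 Cell lines were cultured in 96-well plates, exposed to a single compound concentration, and assessed for percent growth 48 hours later.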 Values without a mark were called inactive. The source made the active and inactive calls. The calls were made as follows: active = growth percent below 10; inactive = the rest.

Consider `COc1cc(Nc2c(C#N)cnc3cc(OCCCN4CCN(C)CC4)c(OC)cc23)c(Cl)cc1Cl`, for which the growth in the experiment on EKVX NSCLC was 54.9%; with SN12C renal, 51.9%; with UO-31 renal, 38.1%; in the experiment with TK-10 renal, 29.8%; in the experiment on ACHN renal, 27.3%; with CAKI-1 renal, 31%. Moreover, the growth in the experiment on A498 renal is 78.3%; in the experiment with MOLT-4 leukemia, 33.3%; with SR leukemia, 31.5%; with RPMI-8226 leukemia it was 59.3%; with OVCAR-8 ovarian, 42.9%; with OVCAR-5 ovarian, 22.8%. Also, the growth was 56% with OVCAR-4 ovarian; 44.3% in the experiment on SK-OV-3 ovarian; 6.33% (active) with IGROV1 ovarian; 77.9% in the experiment on OVCAR-3 ovarian; 78.6% in the experiment on NCI/ADR-RES ovarian.

As to `CN1CCN(CCOc2cc(OC3CCOCC3)c3c(Nc4c(Cl)ccc5c4OCO5)ncnc3c2)CC1`, the growth is 43.8% with EKVX NSCLC; 46.1% in the experiment on SN12C renal; 17.7% in the experiment with UO-31 renal; 5.06% (active) in the experiment on TK-10 renal; 12.5% in the experiment on ACHN renal; 21.7% in the experiment with CAKI-1 renal. For the same compound, the growth in the experiment on CCRF-CEM leukemia is 84.3%; with MOLT-4 leukemia, 56.2%; with SR leukemia it was 38.7%; with RPMI-8226 leukemia it was 95.1%; in the experiment with OVCAR-8 ovarian, 55.6%; in the experiment on OVCAR-5 ovarian, 29.1%. In addition, the growth in the experiment with OVCAR-4 ovarian is 95.8%; in the experiment with SK-OV-3 ovarian, -14.6% (active); with IGROV1 ovarian it was -15.6% (active); in the experiment with OVCAR-3 ovarian it was 59.3%; in the experiment with NCI/ADR-RES ovarian it was 60.7%.

With `COc1ccc(Nc2ncccc2NC(=O)c2cn(Cc3cccc(Oc4ccccc4)c3)nn2)cc1`, the growth in the experiment on EKVX NSCLC is 86.6%; with SN12C renal, 92.3%; with UO-31 renal, 63.7%; in the experiment with TK-10 renal, 99.6%; with ACHN renal, 99.5%; in the experiment with CAKI-1 renal it was 87.3%. Besides, the growth is 81.5% in the experiment on A498 renal; 91.4% in the experiment on CCRF-CEM leukemia; 65.3% in the experiment on MOLT-4 leukemia; 74.2% in the experiment on SR leukemia; 87.5% in the experiment with OVCAR-8 ovarian; 105% in the experiment on OVCAR-5 ovarian. The growth with OVCAR-4 ovarian is 78.7%; in the experiment with SK-OV-3 ovarian it was 103%; with IGROV1 ovarian it was 98.8%; in the experiment on OVCAR-3 ovarian, 92%; in the experiment on HS 578T breast it was 95.7%; in the experiment with NCI/ADR-RES ovarian, 76.6%.

With `Cc1ccc(F)c(NC(=O)Nc2ccc(-c3cccc4[nH]nc(N)c34)cc2)c1`, the growth in the experiment with EKVX NSCLC is 21.9%; with SN12C renal it was 24.9%; with UO-31 renal, 17.6%; in the experiment with TK-10 renal, 2.19% (active); in the experiment with ACHN renal it was 15.4%; with CAKI-1 renal it was 31.8%. Besides, the growth in the experiment on A498 renal was 30.1%; in the experiment on CCRF-CEM leukemia it was 11.4%; in the experiment on MOLT-4 leukemia, 15.5%; with SR leukemia it was 4.39% (active); in the experiment with OVCAR-8 ovarian, 9.41% (active); in the experiment with OVCAR-5 ovarian it was 21.4%. Moreover, the growth in the experiment on OVCAR-4 ovarian was 21.1%; in the experiment on SK-OV-3 ovarian it was 52.1%; in the experiment on IGROV1 ovarian, 10.1%; in the experiment with OVCAR-3 ovarian it was 33.2%; with NCI/ADR-RES ovarian, 26%.

As for `CN(C)CCn1c(=O)c2c3cc4c(cc3n(CCN(C)C)c2c2ccc(Cl)cc21)OCO4`, the growth in the experiment with EKVX NSCLC was 74%; in the experiment with SN12C renal it was 31.7%; with UO-31 renal, 57.8%; in the experiment with TK-10 renal, 103%; with ACHN renal it was 26.3%; with CAKI-1 renal it was 42.4%. For the same compound, the growth in the experiment on A498 renal is 67.1%; in the experiment with MOLT-4 leukemia, 3.05% (active); in the experiment on SR leukemia, -13.5% (active); in the experiment with RPMI-8226 leukemia it was 44.7%; in the experiment on OVCAR-8 ovarian, 31.7%; in the experiment with OVCAR-5 ovarian, 81.4%. The growth with OVCAR-4 ovarian was 61.3%; in the experiment with SK-OV-3 ovarian it was 41.3%; with IGROV1 ovarian, 38.4%; with OVCAR-3 ovarian, 83.5%; with HS 578T breast it was 84.7%; with NCI/ADR-RES ovarian, 31.4%.

As for `COc1cc2ncnc3c2cc1OCCCCCN(C)Cc1ccc(Br)cc1N3`, the growth in the experiment with EKVX NSCLC is 21.4%; in the experiment on SN12C renal it was 32.5%; with UO-31 renal, 11.2%; in the experiment with TK-10 renal, 3.42% (active); with ACHN renal, 8.64% (active); in the experiment on CAKI-1 renal it was 19.3%. For the same compound, the growth was 60.9% in the experiment with A498 renal; 51.8% in the experiment with CCRF-CEM leukemia; 22.1% in the experiment with MOLT-4 leukemia; 21.6% with SR leukemia; 41.9% in the experiment with OVCAR-8 ovarian; 50.1% in the experiment with OVCAR-5 ovarian. Further, the growth is 42% in the experiment with OVCAR-4 ovarian; -4.09% (active) with SK-OV-3 ovarian; -8.59% (active) in the experiment on IGROV1 ovarian; 46.9% in the experiment with OVCAR-3 ovarian; 46.7% in the experiment with NCI/ADR-RES ovarian.

Consider `CC(C)(C)c1nc(-c2cccc(NS(=O)(=O)c3c(F)cccc3F)c2F)c(-c2ccnc(N)n2)s1`, for which the growth with EKVX NSCLC was 97.7%; in the experiment with SN12C renal, 80.1%; in the experiment on UO-31 renal, 37.1%; in the experiment on TK-10 renal it was 65.2%; in the experiment on ACHN renal, 59.3%; in the experiment with CAKI-1 renal, 56.4%. Moreover, the growth with A498 renal was 135%; in the experiment on CCRF-CEM leukemia, 59%; in the experiment with MOLT-4 leukemia it was 39.4%; in the experiment on SR leukemia it was 50.4%; in the experiment on OVCAR-8 ovarian, 94.7%; in the experiment on OVCAR-5 ovarian, 41.1%. Moreover, the growth in the experiment with OVCAR-4 ovarian is 114%; in the experiment with SK-OV-3 ovarian, 71.9%; in the experiment with IGROV1 ovarian, 64.5%; in the experiment with OVCAR-3 ovarian it was 103%; with NCI/ADR-RES ovarian, 95.5%.

As to `COc1cc(CCc2cc(NC(=O)c3ccc(N4C[C@@H](C)N[C@@H](C)C4)cc3)n[nH]2)cc(OC)c1`, the growth was 84.7% in the experiment on EKVX NSCLC; 31.1% in the experiment on SN12C renal; 9.25% (active) in the experiment with UO-31 renal; 57.6% in the experiment on TK-10 renal; 39.5% in the experiment with ACHN renal; 20.4% in the experiment with CAKI-1 renal. Moreover, the growth was -1.03% (active) with A498 renal; 10.6% with MOLT-4 leukemia; -11% (active) in the experiment on SR leukemia; 41.5% in the experiment with RPMI-8226 leukemia; 58.4% with OVCAR-8 ovarian; 29.7% with OVCAR-5 ovarian. Besides, the growth with OVCAR-4 ovarian was 49.6%; in the experiment with SK-OV-3 ovarian, 25.6%; with IGROV1 ovarian it was 16.7%; in the experiment on OVCAR-3 ovarian, 78.8%; with NCI/ADR-RES ovarian, 91.3%.
